# PubChem BioAssay
# “And” between values parts separate entries of the source, which are not always exact repeats. Equal values may be shown once. The source made the active and inactive calls. Unless noted, no stated cut-off is given here; in the data, active means parasite load remaining mostly below about 12% (no sharp cut-off); inactive means mostly above about 10%.
# Legend:
# [1] = yeast 75Q aggregation reduction – 75Q-TubU reporter (AID 1593); conditions: Yeast 75Q polyglutamine aggregation reporter
# [2] = blockers of cytochrome c efflux from mitochondria – biochemical, purified mitochondria (AID 1603); conditions: stronger effect = lower value;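 further: mouse liver mitochondria challenged with calcium chloride; signal normalized to the plate average as 100%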
# [3] = polyglutamine aggregate formation blockers (AID 1604); conditions: polyglutamine-induced protein aggregation inhibition assay; stronger effect = higher value; tested at 2.5 µM
# [4] = P. berghei load reduction in hepatocytes – cell-based, HepG2, luciferase luminescence, HepG2 viability, primary screen (AID 624349);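 further: 100% = mean of DMSO negative control wells on the same plate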; conditions: P. berghei liver stage in HepG2, luciferase luminescence, concentration not given here; parasite load remaining: stronger effect = lower value; viability: measured here: HepG2 viability without parasites
# [5] = Wnt pathway potentiators raising nuclear beta-catenin – imaging, WNT3A-conditioned medium, mouse C2C12, NPC library, primary screen (AID 1117326; in the data active means nuclear beta-catenin stimulation mostly above about 4.2%, no sharp cut-off; inactive means mostly below about 10%); conditions: stronger effect = higher value
# [6] = stimulators of insulin release from INS-1E, primary screen, cell-based, 5 mM glucose, NPC library (AID 1117329;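 active means compound raises insulin release from rat beta cells at 5 mM glucose, no numeric limit stated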); conditions: rat INS-1E insulin secretion, at 10 µM, stronger effect = higher value
# [7] = growth inhibition of GSK3B-pretreated HCT116 cells – cell-based, CellTiter-Glo, 0.2 to 20 µM (AID 1117336;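 active means compounds lowering colon cancer cell viability after pretreatment blocking the GSK3B kinase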); conditions: HCT116 viability after GSK3B inhibitor, at 20 µM, stronger effect = higher value
# [8] = inhibition of endothelial tube formation, primary screen, imaging, VEGF stimulated, CD31 staining, tube area, NPC library (AID 1117340;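 active means compound that reduces growth-factor-driven endothelial tube area in a mixed cell culture, no cutoff stated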); conditions: VEGF-stimulated ADSC/ECFC co-culture, at 10 µM, stronger effect = higher value
# [9] = GLP1 release stimulators, primary, NCI-H716, NPC library (AID 1117341;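 active means compound raises GLP1 secretion from the human gut endocrine cells, with no numeric limit stated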); conditions: NCI-H716 cells, at 10 µM, stronger effect = higher value
# [10] = HCT116 colon cancer cell growth inhibition, primary screen, CellTiter-Glo luminescence, NPC library (AID 1117342;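 active means compounds that lower survival of HCT116 colon cancer cells in the luminescence readout, no numeric limit stated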); conditions: at 20 µM (top of the series)
# [11] = reduced SW480 viability measured with CellTiter-Glo, NPC library, primary (AID 1117343;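 active means compounds that lower viability of the colon cancer cells in the luminescence readout, with no numeric limit stated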); conditions: CellTiter-Glo luminescence; at 20 µM (top of the series)
# [12] = NPC library primary testing for decreased DLD-1 cell viability via CellTiter-Glo (AID 1117346;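 active means compounds that lower survival of DLD-1 colon cancer cells in the luminescence readout, no cutoff given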); conditions: DLD-1 viability, CellTiter-Glo luminescence; at 20 µM (top of the series)
# [13] = molecular target: 6-phosphogluconate dehydrogenase, decarboxylating (Homo sapiens) (UniProt P52209); assay: inhibition of human phosphogluconate dehydrogenase – biochemical, recombinant enzyme, NADPH absorbance, primary screen (AID 1159550;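 active means at least 20% inhibition of 6-phosphogluconate dehydrogenase activity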); conditions: recombinant 6PGD, NADPH absorbance 341 nm; at 10 µM; stronger effect = higher value
# Sequence of 6-phosphogluconate dehydrogenase, decarboxylating (Homo sapiens) (P52209 whole entry, looked up): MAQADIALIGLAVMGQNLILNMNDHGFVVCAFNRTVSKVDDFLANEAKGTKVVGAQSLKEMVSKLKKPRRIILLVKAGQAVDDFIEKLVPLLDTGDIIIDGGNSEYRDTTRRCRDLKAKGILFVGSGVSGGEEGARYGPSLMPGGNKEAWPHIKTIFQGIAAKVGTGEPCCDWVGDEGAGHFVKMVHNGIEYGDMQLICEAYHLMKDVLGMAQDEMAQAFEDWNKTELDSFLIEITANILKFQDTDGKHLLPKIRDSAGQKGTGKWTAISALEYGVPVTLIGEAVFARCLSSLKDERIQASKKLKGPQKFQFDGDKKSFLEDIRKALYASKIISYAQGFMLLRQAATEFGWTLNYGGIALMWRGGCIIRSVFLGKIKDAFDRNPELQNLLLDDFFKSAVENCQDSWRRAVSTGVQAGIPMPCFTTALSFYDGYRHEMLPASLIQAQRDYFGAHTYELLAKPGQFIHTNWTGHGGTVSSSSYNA
# [14] = EMT-state selective cytotoxicity in co-culture – imaging, PC-3E GFP, TEM4-18 mCherry, primary screen (AID 1345086;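 active means compounds killing one labelled cell type while sparing the other, by normalised counts and ratio limits, not self-fluorescent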;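 on all read-outs here: cells exposed to compound for 72 h before imaging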;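 on red/green cell ratio (normalised): normalised mesenchymal count divided by normalised epithelial count so high means epithelial killing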); conditions: PC-3E GFP / TEM4-18 mCherry co-culture, imaging cell counts, at 1 µM; for red/green cell ratio (normalised): actives lie on both sides
# [15] = test system: Aerobactin synthetase IucA (Klebsiella pneumoniae hvKP1); assay: IucA enzyme inhibition, primary screen, biochemical, Spectrum library (AID 1346200; call rule not given here;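 further: 100% = wells without compound and 0% = wells lacking enzyme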); conditions: malachite green pyrophosphate, A620, at 8 µM, stronger effect = lower value
# [16] = viability loss with induced miR-34 in A549 – imaging, A549 dox-inducible miR-34, nuclei and caspase counts, primary screen (AID 1347080;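 active means compounds whose cell count with miR-34 switched on is under 0.7 times the count with it off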); conditions: A549 miR-34 inducible, Hoechst nuclei count, 48 h
# [17] = molecular target: Mitogen-activated protein kinase 7 (Homo sapiens) (UniProt Q13164); assay: Gal4-ERK5 driven luciferase induction – cell-based, HTS, primary screen (AID 1508626;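 active means luciferase signal above three times the same-plate solvent-only control wells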;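 further: luciferase driven by Gal4-ERK5 fusion binding five Gal4 sites before minimal TATA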); conditions: HeLa Gal4-ERK5 transactivation, 18 h, at 5 µM, stronger effect = higher value
# Sequence of Mitogen-activated protein kinase 7 (Homo sapiens) (Q13164 whole entry, looked up, the tested form may be a part): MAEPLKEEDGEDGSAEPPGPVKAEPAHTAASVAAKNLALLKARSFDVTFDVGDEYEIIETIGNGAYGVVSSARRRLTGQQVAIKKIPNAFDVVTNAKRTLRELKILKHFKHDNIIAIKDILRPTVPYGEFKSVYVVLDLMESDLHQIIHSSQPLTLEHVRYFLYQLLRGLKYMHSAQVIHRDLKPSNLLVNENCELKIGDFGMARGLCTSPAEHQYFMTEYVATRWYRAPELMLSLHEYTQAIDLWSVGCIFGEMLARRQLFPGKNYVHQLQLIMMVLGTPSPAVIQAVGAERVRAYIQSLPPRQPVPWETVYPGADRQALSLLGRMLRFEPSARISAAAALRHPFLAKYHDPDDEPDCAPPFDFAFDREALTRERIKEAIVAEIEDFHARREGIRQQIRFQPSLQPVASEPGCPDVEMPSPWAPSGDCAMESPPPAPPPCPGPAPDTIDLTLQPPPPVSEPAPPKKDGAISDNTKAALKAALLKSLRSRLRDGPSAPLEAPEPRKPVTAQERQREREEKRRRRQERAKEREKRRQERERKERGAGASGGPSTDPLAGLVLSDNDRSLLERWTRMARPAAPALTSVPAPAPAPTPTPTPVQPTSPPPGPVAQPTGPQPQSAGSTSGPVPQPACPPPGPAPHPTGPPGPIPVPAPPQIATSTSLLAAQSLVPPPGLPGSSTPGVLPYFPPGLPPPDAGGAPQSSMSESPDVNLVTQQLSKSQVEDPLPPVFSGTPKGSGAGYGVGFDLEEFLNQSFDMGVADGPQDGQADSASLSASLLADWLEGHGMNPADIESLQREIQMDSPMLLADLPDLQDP
# [18] = MELAS cybrid and Rieske KO viability enhancers – cell-based, MELAS cybrids, Rieske KO mouse fibroblasts, CellTiter-Glo, primary screen (AID 1508586;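 active means mean z-score across replicates of 1.96 or higher in either the MELAS or the Rieske mutant cell line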;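 further: z relative to plate mean and SD of compound and empty wells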); conditions: low glucose
# [19] = molecular target: NAD(+) hydrolase SARM1 (Homo sapiens) (UniProt Q6SZW1); assay: blocking NAD cleavage by SARM1 SAM-TIR – cell lysate, NAD-Glo luminescence (AID 1508614;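 active means compound whose remaining NAD level is above about 45 nM, limit read from the data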); conditions: SAM-TIR HEK293T lysate NADase, at 1 µM, stronger effect = higher value
# Sequence of NAD(+) hydrolase SARM1 (Homo sapiens) (Q6SZW1 whole entry, looked up): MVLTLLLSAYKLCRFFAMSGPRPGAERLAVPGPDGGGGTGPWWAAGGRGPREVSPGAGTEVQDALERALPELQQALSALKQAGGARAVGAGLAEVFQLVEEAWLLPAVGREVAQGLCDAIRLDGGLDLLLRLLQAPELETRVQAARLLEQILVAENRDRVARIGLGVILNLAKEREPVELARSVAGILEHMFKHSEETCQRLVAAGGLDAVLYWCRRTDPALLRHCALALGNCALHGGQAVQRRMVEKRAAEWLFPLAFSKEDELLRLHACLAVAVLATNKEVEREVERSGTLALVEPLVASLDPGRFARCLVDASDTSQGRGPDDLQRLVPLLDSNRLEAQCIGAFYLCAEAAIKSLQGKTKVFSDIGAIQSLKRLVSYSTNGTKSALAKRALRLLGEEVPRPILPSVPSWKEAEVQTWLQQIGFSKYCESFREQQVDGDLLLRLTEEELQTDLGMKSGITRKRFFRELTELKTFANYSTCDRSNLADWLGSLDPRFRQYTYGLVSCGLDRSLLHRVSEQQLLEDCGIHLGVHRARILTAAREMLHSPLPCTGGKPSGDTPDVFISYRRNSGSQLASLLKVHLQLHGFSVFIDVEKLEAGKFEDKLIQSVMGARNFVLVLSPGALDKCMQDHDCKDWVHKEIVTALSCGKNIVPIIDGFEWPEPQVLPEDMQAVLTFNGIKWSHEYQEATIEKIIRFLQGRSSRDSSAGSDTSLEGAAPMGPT
# [20] = galactose survival enhancers in mitochondrial complex I cybrids – cell-based, galactose medium, ATP luminescence, primary screen (AID 1645843;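 active means z-score of at least 1.8 in each of two replicates, scored against plate mean and spread of sample wells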;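 further: positive z means more ATP and so rescue of galactose-driven cybrid death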); conditions: complex I mutant cybrid cells, 72 h, stronger effect = higher value
# [21] = measured here: epithelial PC-3E GFP cell survival
# [22] = measured here: mesenchymal TEM4-18 mCherry cell survival
# [23] = measured here: relative caspase fold change +Dox/-Dox
# [24] = measured here: total cells with miR-34 induction, stronger effect = lower value
# [25] = measured here: total cells without miR-34 induction
# [26] = MELAS cybrid survival, CellTiter-Glo 48 h, stronger effect = higher value
# [27] = Rieske KO mouse fibroblast survival, CellTiter-Glo 72 h
compound,measurement,setting,value
C[C@H]1C(=O)O[C@@H]2CCN3CC=C(COC(=O)[C@](C)(O)[C@]1(C)O)[C@H]23,score,[1],1.29
same,cytochrome c release ratio,[2],0.94
same,inhibition of aggregation,[3],36.1%
same,parasite load remaining,[4],96.1% (inactive) and 65.8% (inactive) and 70.5% (inactive)
same,viability,[4],103% and 66% and 74.5%
same,nuclear beta-catenin stimulation,[5]; at 10 µM,-0.7% (inactive)
same,nuclear beta-catenin stimulation,"[5]; stimulation, at 2 µM",-0.6%
same,insulin secretion stimulation,[6],-0.1% (inactive)
same,viability decrease,[7],-4.9% (inactive)
same,tube area decrease,[8],17.9% (inactive)
same,GLP1 secretion stimulation,[9],-1.4% (inactive)
same,inhibition of viability,[10],-6% (inactive)
same,viability decrease (inhibition),[11],-1.2% (inactive)
same,viability decrease (inhibition),[12],-12.1% (inactive)
same,inhibition,[13],17% (inactive)
same,red/green cell ratio (normalised),[14],1.08 (inactive)
same,normalised cell number,[14]; [21],0.97
same,normalised cell number,[14]; [22],1.05
same,activity remaining,[15],111% (inactive)
same,fold change,[16]; stronger effect = lower value,0.8 (inactive)
same,fold change,[16]; [23],1.54
same,cell count,[16]; [24],8710
same,cell count,[16]; [25],10900
same,luciferase signal,[17],56 AU (inactive)
O=[N+]([O-])O[C@H]1CO[C@H]2[C@@H]1OC[C@H]2O[N+](=O)[O-],score,[1],1.7
same,cytochrome c release ratio,[2],0.66
same,inhibition of aggregation,[3],83.1%
same,parasite load remaining,[4],88.7% (inactive) and 89.6% (inactive) and 73.9% (inactive)
same,viability,[4],101% and 72.5% and 103%
same,nuclear beta-catenin stimulation,[5]; at 10 µM,1.4% (inactive)
same,nuclear beta-catenin stimulation,"[5]; stimulation, at 2 µM",0.8%
same,insulin secretion stimulation,[6],0.2% (inactive)
same,viability decrease,[7],-35.2% (inactive)
same,tube area decrease,[8],2.7% (inactive)
same,GLP1 secretion stimulation,[9],-0.1% (inactive)
same,inhibition of viability,[10],-4.45% (inactive)
same,viability decrease (inhibition),[11],10.7% (inactive)
same,viability decrease (inhibition),[12],-9.7% (inactive)
same,inhibition,[13],-5.58% (inactive)
same,red/green cell ratio (normalised),[14],1.14 (inactive)
same,normalised cell number,[14]; [21],1.17
same,normalised cell number,[14]; [22],1.33
same,activity remaining,[15],86.8% (inactive)
same,fold change,[16]; stronger effect = lower value,0.842 (inactive) and 0.816 (inactive)
same,fold change,[16]; [23],1.05 and 0.822
same,cell count,[16]; [24],8050 and 10900
same,cell count,[16]; [25],9560 and 13300
same,z-score,[18]; [26],-0.72 (inactive)
same,z-score,[18]; [27],-0.455
same,remaining NAD,[19],10 nM (inactive)
same,luciferase signal,[17],164 AU (inactive)
N[C@@H]1C[C@H]1c1ccccc1,parasite load remaining,[4],105% (inactive)
same,viability,[4],90.9%
same,nuclear beta-catenin stimulation,[5]; at 10 µM,1.6% (inactive)
same,nuclear beta-catenin stimulation,"[5]; stimulation, at 2 µM",2.1%
same,insulin secretion stimulation,[6],0.5% (active)
same,viability decrease,[7],-2.2% (inactive)
same,tube area decrease,[8],-22.1% (inactive)
same,GLP1 secretion stimulation,[9],3.6% (inactive)
same,inhibition of viability,[10],19.4% (inactive)
same,viability decrease (inhibition),[11],10% (inactive)
same,viability decrease (inhibition),[12],-5.6% (inactive)
same,inhibition,[13],-7.3% (inactive) and 0.348% (inactive)
same,fold change,"[16]; stronger effect = lower value, cell number ratio, induced over uninduced",0.966 (inactive)
same,fold change,[16]; [23],1.35
same,cell count,[16]; [24],9350
same,cell count,[16]; [25],9680
same,luciferase signal,[17],36 AU (inactive)
same,z-score,[20],0.32 (inactive)
CCC1(CC)C(=O)C=CNC1=O,score,[1],0.96 and 1.19
same,cytochrome c release ratio,[2],1.06 and 0.67
same,inhibition of aggregation,[3],63.5% and 88.5%
same,parasite load remaining,[4],98.5% (inactive) and 80.5% (inactive)
same,viability,[4],103% and 91.2%
same,nuclear beta-catenin stimulation,[5]; at 10 µM,-0.7% (inactive)
same,nuclear beta-catenin stimulation,"[5]; stimulation, at 2 µM",-1.5%
same,insulin secretion stimulation,[6],0.8% (inactive)
same,viability decrease,[7],-18% (inactive)
same,tube area decrease,[8],-3.8% (inactive)
same,GLP1 secretion stimulation,[9],-1.4% (inactive)
same,inhibition of viability,[10],-8.6% (inactive)
same,viability decrease (inhibition),[11],4.3% (inactive)
same,viability decrease (inhibition),[12],-15.1% (inactive)
same,inhibition,[13],8.27% (inactive)
same,red/green cell ratio (normalised),[14],0.86 (inactive)
same,normalised cell number,[14]; [21],1.13
same,normalised cell number,[14]; [22],0.97
same,activity remaining,[15],115% (inactive)
same,fold change,[16]; stronger effect = lower value,0.859 (inactive)
same,fold change,[16]; [23],1.13
same,cell count,[16]; [24],8380
same,cell count,[16]; [25],9750
same,z-score,[18]; [26],0.0321 (inactive)
same,z-score,[18]; [27],-1.05
same,remaining NAD,[19],10 nM (inactive)
same,luciferase signal,[17],36 AU (inactive)
